SMILES strings stand for the structures.

What all share (type): functional
Assay [1] deals with Solute carrier family 2, facilitated glucose transporter member 1 (Homo sapiens) (UniProt P11166). Put plainly: ST_JUDE_LEISH: Cytotoxicity at 2uM final concentration against transgenic Leishmania Mexicana promastigotes LmGLUT1 that are glucose transport deficient and complemented with the human glucose transporter GLUT1. Activity is measured by DNA content using SYBR green in vitro.

Assay [2] has as its target Hexose transporter 1 (Plasmodium falciparum) (UniProt O97467). Put plainly: ST_JUDE_LEISH: Cytotoxicity at 2uM final concentration against transgenic Leishmania Mexicana promastigotes LmPfHT that are glucose transport deficient and complemented with the Plasmodium falciparum hexose transporter. Activity is measured by DNA content using SYBR green in vitro.
The target in assay [3] is Glucose transporter (Leishmania mexicana) (UniProt O61059). Put plainly: ST_JUDE_LEISH: Cytotoxicity at 2uM final concentration against transgenic Leishmania Mexicana promastigotes LmGT2 that are glucose transport deficient and complemented with the L. Mexicana glucose transporter 2. Activity is measured by DNA content using SYBR green in vitro.

Solute carrier family 2, facilitated glucose transporter member 1 (Homo sapiens), sequence (P11166 whole entry): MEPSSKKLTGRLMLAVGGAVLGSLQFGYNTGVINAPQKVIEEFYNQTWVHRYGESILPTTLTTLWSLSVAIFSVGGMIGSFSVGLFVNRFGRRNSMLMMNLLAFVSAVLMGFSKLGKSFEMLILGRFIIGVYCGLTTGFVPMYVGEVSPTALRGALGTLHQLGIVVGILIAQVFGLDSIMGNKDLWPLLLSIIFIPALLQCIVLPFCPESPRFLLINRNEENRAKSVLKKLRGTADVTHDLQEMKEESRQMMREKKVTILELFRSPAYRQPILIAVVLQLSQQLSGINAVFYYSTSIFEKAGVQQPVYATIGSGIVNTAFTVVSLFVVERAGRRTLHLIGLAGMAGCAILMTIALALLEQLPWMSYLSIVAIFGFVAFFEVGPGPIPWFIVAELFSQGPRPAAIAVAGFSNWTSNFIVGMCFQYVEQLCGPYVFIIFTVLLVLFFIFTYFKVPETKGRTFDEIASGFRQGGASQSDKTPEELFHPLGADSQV

As a reminder, the inhibition is the relative decrease from the control value, in per cent. Consider `CCCC1N=C(N)N=C(N)N1c1ccccc1` (stereo unspecified), for which the inhibition is 2.1% in assay [1], -1.28% in assay [2] and 0.53% in assay [3].

Take `CC(=O)N1N=C(c2cccs2)Sc2c1nc(-c1ccc(Cl)cc1)n2C(C)=O`: the inhibition was 11.9% in assay [1], 12.2% in assay [2] and 11.9% in assay [3].

As to `N#Cc1ccc2c(c1)CCN(CCC1CCC(NC(=O)c3cc4cccc([N+](=O)[O-])c4[nH]3)CC1)C2` (stereo unspecified), the inhibition in assay [1] stood at 10.1%; in assay [2], 10.8%; in assay [3], 9.97%.

Take `CC(C)OC(=O)c1cccnc1SCC(=O)Nc1ccc(C(F)(F)F)cc1Cl`: the inhibition in assay [1] is 1.58%; in assay [2] it was 1.68%; in assay [3], 3.79%.

Take `COc1ccc(OC)c(-c2ccc(O)c(CNCC(C)c3ccccc3)c2)c1` (stereo unspecified): the values for the inhibition in assay [1], in assay [2] and in assay [3] were -0.66%, -0.62% and -1.24%, respectively.

On to `O=C(Cc1c[nH]cn1)Nc1cccc(-c2ccc(-c3nc4cc(C(F)(F)F)ccc4[nH]3)cc2)c1`, for which the values for the inhibition in assay [1], in assay [2] and in assay [3] were 3.54%, 3.75% and 1.97%, respectively.

In the case of `COc1ccc2nc(-c3cc(-c4ccc(NC(=O)CN5CCOCC5)cc4)cnc3N)[nH]c2c1`, the inhibition was determined as 17.5% in assay [1], 44.4% in assay [2] and 11.7% in assay [3].

With `CC(C)[C@H](NC(=O)NC1CCC(CCN2C3CCC2CC(OC(=O)C(CO)c2ccccc2)C3)CC1)C(O)(c1ccccc1)c1ccccc1` (stereo partly specified), the inhibition was found to be 3.62% in assay [1], 3.92% in assay [2] and 1.15% in assay [3].

Turning to `Cc1ccc(/C=C/C(=O)NCCCCCN2CCCN(C(=O)Nc3ccc(Cl)c(Cl)c3)CC2)cc1`, the inhibition in assay [1] was found to be 1.97%; in assay [2], 2.34%; in assay [3], 4.4%.

For `COc1ccc2nccc([C@@H](O)CN3CCC(NCc4ccc(OC)c(NC(C)=O)c4)CC3)c2c1`, the inhibition was 0.33% in assay [1], -2.04% in assay [2] and -1.41% in assay [3].

As to `Oc1c(CN2CCCC(C(F)(F)F)C2)cc(Cl)c2ccccc12` (stereo unspecified), the inhibition worked out at 1.85% in assay [1], 2.27% in assay [2] and 3.06% in assay [3].

Turning to `COc1cc(F)c2ncc(Cl)c(CCN3CCC(NCc4ccc5c(n4)NC(=O)CO5)CC3)c2c1`, the inhibition in assay [1] is 3.28%; in assay [2], 4.15%; in assay [3], -1.5%.

The values are drawn from ChEMBL document CHEMBL3433997, “St. Jude Leishmania screening dataset” (2016).
